# ChEMBL document CHEMBL3988442, “University of Dundee, Small-Polar-MMV Screening Library” (2021)
# Hit rate of the full screen: of about 69,000 compounds, about 1,000 (1.4%) showed an effect of 50% or more. Many of the other results were omitted from the sample, so strong results are more common in it than they were.
# Tested on: Leishmania donovani
# Experiment: Leishmania intramacrophage assay
# Assay type: functional, organism-based
# Set-up: scale not given: in the data most compounds retested in dose-response had high values
smiles,measurement,setting,value
CC(C)CCN1CCN(C(=O)c2ccc(=O)[nH]n2)CC1,Percent Effect,"30.3 µM, […]",20.4%
Cc1cc(NC(=O)CN2CCCC2c2noc(C(C)C)n2)on1 (configuration not stated),Percent Effect,30 µM,7.102%
O=C(Cn1ccc2c(Cl)cccc21)N1CCCC1,Percent Effect,"30.3 µM, […]",16.62%
CN1CCN(C(=O)Cn2ccc3c(Cl)cccc32)CC1,Percent Effect,"30.3 µM, […]",54.77%
CC(=O)N1CCN(C(=O)Cn2ccc3c(Cl)cccc32)CC1,Percent Effect,"30.3 µM, […]",1.884%
Cc1cc(C)c(CNC(=O)N2CCN(c3ncccn3)CC2)c(=O)[nH]1,Percent Effect,"30 µM, 30.03 µM",-5.034%
COc1cccc(CNC(CN2CCN(C)CC2)c2ccccc2)c1 (configuration not stated),Percent Effect,"30 µM, 30.03 µM",76.19%
CNS(=O)(=O)c1cccc(C(C)NCc2cccc(O)c2)c1 (configuration not stated),Percent Effect,"30.3 µM, […]",23.7%
Cc1cccc(CNC(CN2CCN(C)CC2)c2ccccc2)c1 (configuration not stated),Percent Effect,"30 µM, 30.03 µM",98.99%
O=C(C(CNCc1cccc(O)c1)c1ccccc1)N1CCOCC1 (configuration not stated),Percent Effect,"30.3 µM, […]",17.14%
Cc1cc(C)cc(CNC(c2ccccc2)c2nccn2C)c1 (configuration not stated),Percent Effect,30 µM,35.61%
COc1ccc(C(CN2CCN(C)CC2)Nc2ncccn2)cc1 (configuration not stated),Percent Effect,"30.3 µM, […]",-7.981%
COc1cccc(C(=O)N2CCN(CC(O)c3ccccc3)CC2)c1 (configuration not stated),Percent Effect,"30.3 µM, […]",-2.836%
COCCN1CCC(NCc2cccc(C)c2)C1 (configuration not stated),Percent Effect,30 µM,11.56%
O=C(c1nnn(-c2ccc(F)cc2)n1)N1CCC(O)CC1,Percent Effect,"30.3 µM, […]",1.215%
O=C(c1cn(CCN2CCCCC2)nn1)N1CCSCC1,Percent Effect,"30.3 µM, […]",25.8%
CC(O)CN1CC(C)(C)CN(C(=O)CCc2ccccc2)CC1=O (configuration not stated),Percent Effect,"30.3 µM, […]",-1.72%
O=C(CN1CCOC(Cn2cccn2)C1)NCCc1ccc(F)cc1 (configuration not stated),Percent Effect,"30 µM, 30.03 µM",1.853%
O=C(Cc1ccsc1)N1CCc2ccc(=O)n(CC3CC3)c2CC1,Percent Effect,"30.3 µM, […]",10.53%
COCCn1c2c(ccc1=O)CCN(C(=O)Cc1cccs1)CC2,Percent Effect,"30.3 µM, […]",20.34%
COCCn1c2c(ccc1=O)CCN(C(=O)Cc1ccsc1)CC2,Percent Effect,"30.3 µM, […]",55.32%
O=C(O)c1cccc(S(=O)(=O)N2CCOc3ccccc32)c1,Percent Effect,30 µM,14.21%
COc1cc2c(cc1C1CC(=O)NCc3nc(N(C)C)sc31)CCC2 (configuration not stated),Percent Effect,"30.3 µM, […]",11.87%
COc1ccc(C2CC(=O)NCc3nc(N(C)C)sc32)c(O)c1 (configuration not stated),Percent Effect,"30.3 µM, […]",16.16%
COc1ccc(C(C)C)cc1C1CC(=O)NCc2nc(N(C)C)sc21 (configuration not stated),Percent Effect,"30.3 µM, […]",60.09%
C[C@@H]1CN(C2CCN(c3ccccc3)CC2)CC[C@@]1(O)C1CCOCC1,Percent Effect,"30.3 µM, […]",22.22%
C[C@@H]1CN(C2CCCCC2)CC[C@@]1(O)C1CCOCC1,Percent Effect,"30.3 µM, […]",-0.4391%
C[C@@H]1CN(C2Cc3ccccc3C2)CC[C@@]1(O)C1CCOCC1,Percent Effect,"30.3 µM, […]",63.81%
CN(C)C(=O)NC1COC2(CCN(Cc3nccn3C)CC2)C1 (configuration not stated),Percent Effect,"30 µM, 30.03 µM",3.872%
c1cnnc(N2CCCC2CNCc2nc(-c3ccoc3)no2)c1 (configuration not stated),Percent Effect,30 µM,14.13%
COC(=O)c1cccn1C1CCN(Cc2cccnc2)CC1,Percent Effect,30 µM,38.52%
O=C(O)C(F)(F)F.c1ccc(CN2CCCn3nnc(Cn4cccc4)c3C2)nc1,Percent Effect,"30.3 µM, […]",-22.64%
O=C(O)C(F)(F)F.c1cnc(NCc2nnn3c2CN(Cc2ccco2)CCC3)nc1,Percent Effect,"30.3 µM, […]",-8.13%
O=C(O)C(F)(F)F.c1csc(CN2CCCn3nnc(COCC4CC4)c3C2)n1,Percent Effect,"30.3 µM, […]",52.28%
O=C(O)C(F)(F)F.c1csc(CN2CCCn3cnc(COCC4CC4)c3C2)n1,Percent Effect,"30.3 µM, […]",26.9%
Fc1ccc(CN2CCCn3nnc(COCC4CC4)c3C2)cc1.O=C(O)C(F)(F)F,Percent Effect,"30.3 µM, […]",-0.08958%
Cc1ccc(CN2CCCn3nnc(COCC4CC4)c3C2)s1.O=C(O)C(F)(F)F,Percent Effect,"30 µM, 30.03 µM",16.69%
O=C(O)C(F)(F)F.c1ccc(CN2CCCn3nnc(CNc4ncccn4)c3C2)nc1,Percent Effect,"30.3 µM, […]",67.35%
Cc1ccc(CN2CCc3c(COC(C)C)nn(C)c3C2)s1.O=C(O)C(F)(F)F,Percent Effect,"30.3 µM, […]",54.88%
Cc1ccc(CN2Cc3nnn(C)c3C(COCCN(C)C)C2)s1.O=C(O)C(F)(F)F.O=C(O)C(F)(F)F (configuration not stated),Percent Effect,"30 µM, 30.03 µM",25.22%
COCc1nn(C(C)C)c2c1CCN(Cc1ccc(C)s1)C2.O=C(O)C(F)(F)F,Percent Effect,"30 µM, 30.03 µM",26.5%
Cc1ccc(CN2CCCn3nnc(COCCN(C)C)c3C2)s1.O=C(O)C(F)(F)F.O=C(O)C(F)(F)F,Percent Effect,"30.3 µM, […]",66.44%
Cc1ccc(CN2CCc3c(COCC4CC4)nn(C)c3C2)s1.O=C(O)C(F)(F)F,Percent Effect,"30.3 µM, […]",25.61%
Cc1ccccc1CN1C[C@@H]2CC[C@H](C1)N(CC1CCC1)C2=O,Percent Effect,"30.3 µM, […]",6.524%
COCc1noc(CN2C[C@H](C3CC3)[C@@H](N(C)C)C2)n1,Percent Effect,"30.3 µM, […]",0.8667%
COCCOCCNS(=O)(=O)C1CS(=O)(=O)c2ccccc21 (configuration not stated),Percent Effect,"30.3 µM, […]",-2.938%
O=C(Nc1ccc(F)cc1)C1CNCCN1C(=O)CCc1cccnc1 (configuration not stated),Percent Effect,"30.3 µM, […]",21.52%
CC1CN(C)CCN1C(=O)c1ccn(-c2ccc(F)cc2)n1 (configuration not stated),Percent Effect,30 µM,12.79%
CN(CCN1CCCCCC1)C(=O)c1cc(CN2CCCC(O)C2)on1 (configuration not stated),Percent Effect,"30.3 µM, […]",28.93%
COc1cccc2c1OCCCN(Cc1ccc(C(N)=O)c(=O)[nH]1)C2,Percent Effect,"30.3 µM, […]",18.01%
COc1c(CNCc2ccccc2CN2CCOCC2)c(C)nn1C,Percent Effect,"30.3 µM, […]",15.12%
O=C(CN1CCc2cncnc2C1)NC1CCCCNC1=O (configuration not stated),Percent Effect,"30.3 µM, […]",3.811%
Cn1cc(CN2C[C@H]3CCC[C@@]3(COCC3CC3)C2)cn1.O=C(O)C(F)(F)F,Percent Effect,"30.3 µM, […]",55.4%
Cn1cc(CN2C[C@@H]3COC[C@]3(COCC3CC3)C2)cn1.O=C(O)C(F)(F)F,Percent Effect,"30.3 µM, […]",35.55%
Cc1nc(COC[C@@]23CCC[C@@H]2CN(Cc2cnn(C)c2)C3)cs1,Percent Effect,"30.3 µM, […]",33.3%
O=C(O)C(F)(F)F.O=C1N(c2ccsc2)CCC12CCCN(CC1CC1)C2 (configuration not stated),Percent Effect,"30.3 µM, […]",57%
CN(C)C(=O)CN1CCCC2(CCN(c3ccsc3)C2=O)C1.O=C(O)C(F)(F)F (configuration not stated),Percent Effect,"30 µM, 30.03 µM",-2.413%
COCCN1CCCC2(CCN(c3ccsc3)C2=O)C1.O=C(O)C(F)(F)F (configuration not stated),Percent Effect,"30.3 µM, […]",-19.62%
Cc1ccoc1C(=O)N1C[C@@H](OCC2CC2)[C@H]2OCCC[C@H]21,Percent Effect,"30.3 µM, […]",18.9%
Cc1nc(NC(=O)C(C)N(C)Cc2ccc3c(c2)OCO3)sc1C (configuration not stated),Percent Effect,"30.3 µM, […]",11.52%
COc1cccc(CN(C)C(C)C(=O)Nc2nc(C)c(C)s2)c1 (configuration not stated),Percent Effect,"30.3 µM, […]",51.15%
Cc1nc(NC(=O)C(C)N(C)Cc2cccc(C#N)c2)sc1C (configuration not stated),Percent Effect,"30.3 µM, […]",-18.76%
